# Screening data as filed in PubChem.
# This excerpt belongs to a sample that is enriched for hits.
# CapD inh = inhibitors of Bacillus anthracis CapD enzyme | purified CapD enzyme, fluorescence intensity read-out; stronger effect = lower value | z-score (concentration not given with the values) | hit rate 0.23% among 140,000 | AID 492967; in the data active means z-score mostly below about -2.9, no sharp cut-off; inactive means mostly above about -1.9
# The depositor's hits bear a star.
SMILES,CapD inh
CCN(CC)c1ccc(C(=O)NNC(=O)NCCNc2ccc([N+](=O)[O-])cn2)cc1,9.9
COc1cc(C=C(C#N)C#N)ccc1O,-4.3*
CCOC(=O)c1c[nH]c2c(F)ccc(F)c2c1=O,2.8
CCN(CCN(C)C)C(=O)Cn1ncc2c1-c1ccccc1OC2,0.48
Cc1nnc2sc3c(n2c1=O)C(=O)N(c1ccc(I)cc1)C3=O,0.09
Cc1cc(/C=C2\C(=O)NC(=S)N(c3ccccc3F)C2=O)c(C)n1-c1cc(C(=O)O)cc(C(=O)O)c1,-9.1*
O=C(c1ccc(Cl)cc1)N1CCCc2ccccc21,-0.33
COC(=O)C1C(=O)C2=C(CC1C)Nc1ccccc1NC2c1ccccc1C (stereo not given),-4*
COc1ccc(N2C(=O)CCC(C(=O)N3CCCCC3)C2c2ccc(OC)c(OC)c2)cc1 (stereo not given),-0.57
CN(C)/C=C/C=C1\CCCC1=O,-9*
C/C(=C\C(=O)c1ccc(C)o1)Nc1ccc(C(=O)O)cc1C,-4*
COc1ccc(/C=C/C(=O)C2(O)CCCCC2)cc1OC,-4.5*
CN(NC(=O)NC(=O)c1c(Cl)cccc1Cl)c1cccc(F)c1C#N,0.54
CN1/C(=C\C=C2C(=O)c3ccccc3C2=O)Sc2ccccc21,-0.57
CC(C)(C)c1cc(CN2CCCC2)cc(C(C)(C)C)c1O,0.24
COC(=O)N=Nc1c(O)[nH]c2ccc(Br)cc12,-0.73
C=C(C)c1cccc(C(C)(C)NC(=O)N2CCN(c3ccc(F)cc3)CC2)c1,0.51
COCCCNC(=S)N/N=C/c1ccc(N(C)C)cc1,43
CCOC(=O)c1c[nH]c2ccccc2c1=O,-0.28
Cc1cc(Cl)ccc1NC(=O)COC(=O)c1cccs1,-0.42
Nc1ccc(-c2nnc(-c3ccco3)o2)cc1,77
Cc1nc2ccc(S(=O)(=O)NCC(=O)N3CCC(Cc4ccccc4)CC3)cc2s1,0.68
Fc1ccc(-c2[nH]ncc2CN2CCN(Cc3ccccc3)CC2)cc1,-0.29
CC1CC(C)CN(C(=O)c2ccc(N3CC4CC(C3)c3cccc(=O)n3C4)c(NC(=O)c3ccc(F)cc3)c2)C1 (stereo not given),-0.21
Cc1[nH]c(=O)[nH]c(=O)c1CC(=O)O,0.3
SMILES,CapD inh
CC(C)CC(=O)NC(C)C(c1cccs1)N1CCN(c2ccccc2)CC1 (stereo not given),0.94
CCOC(=O)CC(=O)c1ccc([N+](=O)[O-])cc1,-0.14
O=C(NCCc1ccccn1)C1COc2ccccc2O1 (stereo not given),0.065
O=c1[nH]c2ccccc2c(=O)n1CCN1CCSCC1,0.69
CC1=C(c2ccccc2)S(=O)(=O)N=C1N(C)Cc1ccccc1,-0.35
CCOC(=O)c1c[nH]c(=S)[nH]c1=O,-7*
COCC(C)NC(=O)CCC(=O)c1ccc(F)cc1 (stereo not given),-0.09
Cc1snc(S(=O)(=O)/C(C#N)=N/Nc2cccc(C(F)(F)F)c2)c1C#N,-2.5
O=C(O)CN1C(=O)/C(=C\c2ccc(-c3ccc([N+](=O)[O-])cc3Cl)o2)SC1=S,-0.11
Cc1nn(CCCC(=O)N2CCCCC2)c(=O)c2c1sc1ccccc12,8.5
COc1cccc(C(=O)c2sc(NC(C)C)nc2N)c1,-4.3*
N=C1S/C(=C\c2ccc(-c3ccccc3F)o2)C(=O)N1c1nccs1,-1.1
O=C(c1c(Cl)nc2sccn12)N1CCN(Cc2ccccc2)CC1,0.83
CC(=O)Nc1nonc1N1CCCC1=O,0.08
CC(C)NC(=O)Cn1ncc2c1-c1ccccc1OC2,-0.46
Cc1ccc(C(=O)/C=C/N(C)C)cn1,-2.8
COc1ccccc1C(=O)ON1C(=O)CCC1=O,-5.5*
C[n+]1c(/C=C/Nc2ccccc2)sc2ccccc21,-4.4*
NS(=O)(=O)c1ccc(CNC(=O)c2c(F)cccc2F)cc1,0.26
CC(=S)/C=C1\Sc2ccccc2N1C,-5.3*
COc1ccc(-c2nc(SC3CCCC3)c3c(=O)n(C)c(=O)n(C)c3n2)cc1,-0.84
O=c1oc(-c2c(Cl)cccc2Cl)ns1,0.15
O=C1NC(=O)N(c2ccccc2)C(=O)/C1=C/C=C/c1ccco1,-1.1
COc1cccc(C(=O)NC(C)(C)C)c1OC,-0.4
O=C1NC(=S)N(c2ccccc2)C(=O)/C1=C/C=C/c1ccco1,-1
SMILES,CapD inh
CCc1[nH]c(=S)[nH]c(=O)c1C#N,-6.5*
O=C(c1ccc(F)cc1Cl)N1CCN(S(=O)(=O)c2cc(Br)ccc2Br)CC1,-0.97
C/C(=N\N1C(=O)c2ccccc2C1=O)C1C(=O)c2ccccc2C1=O,-0.46
O=C(CCC(=O)N1CCSc2ncccc21)NCc1cccc(Cl)c1,0.92
COc1ccc(/C=C(\C#N)C(N)=O)cc1OC,-2.3
CC(=O)Nc1ccc(N/C(C)=C/C(=O)c2cccnc2)cc1,-4.1*
N#C/C(=C\Nc1ccc(Br)cc1)c1nc(-c2ccccc2)cs1,-0.33
CN1C(=O)/C(=C/c2cccn2C(C)(C)C)C(=O)NC1=S,-4.5*
COc1cccc(CN2CCCC(COC(=O)NCc3ccc(-c4csnn4)cc3)C2)c1[N+](=O)[O-] (stereo not given),-0.24
CN(C)c1ccc(/C=C/C(=O)/C=C/c2ccc3c(c2)OCO3)cc1,17
O=C(O)CSCC(=O)Nc1ccc(-c2nc3ccccc3s2)cc1,82
Cc1cc(=O)n(CCc2ccccc2)c(O)c1C#N,6.1
Cc1ccccc1Cn1cc(NC(=O)c2cc(-c3ccc4c(c3)OCO4)on2)cn1,1.3
C=CCN1C(=O)/C(=C\c2ccccc2)C(C(=O)OC)=C1C,-1.3
COc1cccc(/C=C2/CC(C(C)(C)C)C/C(=C\c3cccc(OC)c3OC)C2=O)c1OC (stereo not given),-9.2*
COc1ccc(CNC(=O)OCc2cccc(OCc3ccccc3)c2)c(OC)c1,-0.48
CCOC(=O)C1C(c2ccc(C(F)(F)F)cc2)C(C(=O)OCC)C(O)(C(F)(F)F)NC1(O)C(F)(F)F (stereo not given),-0.53
O=C(N/N=C/c1ccccc1C(=O)O)c1ccc([N+](=O)[O-])o1,-2
COc1ccc(C2Nc3ccccc3C(=O)N2Cc2ccco2)cc1COc1cc(C)c(Cl)cc1C(C)C (stereo not given),14
COc1ccc(/C=N/Nc2nc(-c3ccc(OC)cc3)c(C)s2)cc1,0.47
Cc1ccc(NC(=O)COc2ccc(/C=c3/sc4n(c3=O)CCN=4)cc2)cc1,0.12
O=C(c1ccccc1)C1C(=O)c2ccccc2C1=O,-2.4
COc1ccc(C2/C(=C(\O)c3ccccc3)C(=O)C(=O)N2CCN2CCOCC2)cc1 (stereo not given),-0.94
CN1C(=O)C(=Cc2cccn2C(C)(C)C)C(=O)N(C)C1=S,0.2
Cc1csc(NC(=O)CSCC(=O)O)c1-c1nc2ccccc2s1,-2.4*
SMILES,CapD inh
CN(C)/C=C/C=C1C(=O)CCCC1=O,-0.57
COc1cccc(-c2nc(-c3ccccc3O)[nH]c2-c2cccc(OC)c2)c1,42
O=C(Cc1ccc(Cl)c(Cl)c1)N1CCC2(CC1)Nc1ccccc1S(=O)(=O)N2,1.1
O=C(c1ccc(Cl)cc1)N1CCSC1=S,-3.5*
COc1ccc(/C=C2/SC(=S)NC2=O)cc1COc1ccc(F)cc1F,-1.6
CC(=O)N1c2c(cc(Br)cc2S(=O)(=O)N2CCN(c3ccc(C)cc3)C(C)C2)CC1C (stereo not given),0.49
